13 molecules from PubChem BioAssay (NCI) can be followed below.

Among the test systems are NCI-H23 lung; NCI-H226 lung; NCI-H322M lung; HOP-62 NSCLC; NCI-H460 lung; HOP-92 NSCLC; NCI-H522 lung; A549/ATCC NSCLC; 786-0 renal; COLO 205 colon.
Holding throughout (test): NCI-60 one-dose screen, 48 h (100 = growth as untreated, 0 = no growth, -100 = all killed)
What all share (conditions): 10 µM unless noted

The panel holds about 83,000 compounds, 20% with a hit somewhere; the sample as a whole holds those more often.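 Each cell line was grown in a 96-well plate and treated with one concentration of compound for 48 hours. Values below 10 were considered active.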 Unmarked numbers belong to inactive results. Activity calls are given as the source filed them.

`O=C1/C(=C(/c2ccccc2)N2CCOCC2)Cc2ccccc21`: the growth in the assay on NCI-H23 lung was 54.1%; in the assay with NCI-H226 lung, 58.8%; with NCI-H322M lung, 98.3%; with HOP-62 NSCLC it was 81.8%; in the assay with NCI-H460 lung, 81%; in the assay with HOP-92 NSCLC, 8.98% (active). For the same molecule, the growth was -63.6% (active) in the assay with NCI-H522 lung, 77.2% in the assay on A549/ATCC NSCLC, 7.77% (active) in the assay with 786-0 renal and -48.4% (active) in the assay with COLO 205 colon.

Consider `Brc1ccc(-c2csc(Nc3ccccn3)n2)cc1`, for which the growth was 58.8% with NCI-H23 lung; 73% with NCI-H226 lung; 95.2% with NCI-H322M lung; 85.4% in the assay with HOP-62 NSCLC; 91.5% with NCI-H460 lung; 73% in the assay with HOP-92 NSCLC. The growth is 78.2% in the assay on NCI-H522 lung, 91.3% in the assay with A549/ATCC NSCLC, 88.5% with 786-0 renal and 107% in the assay with COLO 205 colon.

As to `Cc1ccc(NS(=O)(=O)c2ccc(-c3cnc(C4CC4)o3)cc2)cc1C`, the growth with NCI-H23 lung was 21.2%; with NCI-H226 lung, 47.6%; with NCI-H322M lung, 42.7%; in the assay on HOP-62 NSCLC it was 33.7%; in the assay on NCI-H460 lung, 12.3%; in the assay with HOP-92 NSCLC, 29.6%. Besides, the growth with NCI-H522 lung is -7.94% (active); in the assay on A549/ATCC NSCLC it was 27.1%; in the assay on 786-0 renal, 43.4%; in the assay on COLO 205 colon, -10.1% (active).

Take `N#C/C(=C\c1ccc(-c2ccc(Cl)c(Cl)c2)o1)c1nc(-c2ccco2)cs1`: the growth with NCI-H23 lung was 86.6%; with NCI-H226 lung, 81.5%; with NCI-H322M lung, 79.8%; with HOP-62 NSCLC, 79.9%; in the assay on NCI-H460 lung, 87.7%; with HOP-92 NSCLC, 109%. In addition, the growth in the assay on NCI-H522 lung was 89.3%; with A549/ATCC NSCLC, 113%; in the assay with 786-0 renal, 110%; in the assay on COLO 205 colon, 106%.

On to `CCOC(=O)c1c(C(=O)OCC)c2cc(-c3ccn4c(C(=O)c5ccccc5)c(C(=O)OCC)c(C(=O)OCC)c4c3)ccn2c1C(=O)c1ccccc1`, for which the growth was 88.8% in the assay on NCI-H23 lung; 93.1% in the assay on NCI-H226 lung; 99.9% in the assay on NCI-H322M lung; 97.4% in the assay with HOP-62 NSCLC; 98.3% with NCI-H460 lung; 52.4% with HOP-92 NSCLC. Moreover, the growth with NCI-H522 lung is 75.6%; with A549/ATCC NSCLC, 91.5%; with 786-0 renal, 98.4%; in the assay on COLO 205 colon, 109%.

For `C#CC(F)(F)[C@]1(O)CC[C@H]2[C@@H]3CCC4=CC(=O)CCC4=C3[C@@H](c3ccc(C(C)=O)cc3)C[C@@]21C`, the growth is 38.5% in the assay with NCI-H23 lung; 93.3% with NCI-H226 lung; 96.7% with NCI-H322M lung; 74.4% with HOP-62 NSCLC; 97.4% with NCI-H460 lung; -31.7% (active) with HOP-92 NSCLC. Also, the growth with NCI-H522 lung was -73% (active); in the assay with A549/ATCC NSCLC, 73.4%; in the assay with 786-0 renal, -41% (active); in the assay with COLO 205 colon it was 78.3%.

As for `Cc1ccc2c(C(C[N+](=O)[O-])c3ccccc3)c(-c3ccccc3)[nH]c2c1` (stereo not given), the growth in the assay with NCI-H23 lung is 39.4% [9.5 µM]; in the assay with NCI-H226 lung, 35.3% [9.5 µM]; with NCI-H322M lung, 41.7% [9.5 µM]; in the assay on HOP-62 NSCLC, 20.2% [9.5 µM]; in the assay on NCI-H460 lung it was 12.2% [9.5 µM]; in the assay on HOP-92 NSCLC, 25.8% [9.5 µM]. For the same molecule, the growth in the assay on NCI-H522 lung is -37.8% [9.5 µM] (active); with A549/ATCC NSCLC, 28.6% [9.5 µM]; with 786-0 renal, 30.8% [9.5 µM]; in the assay with COLO 205 colon it was 9.02% [9.5 µM] (active).

On to `O=C1OCC2=C1C(c1ccncc1)c1cc3c(cc1N2CCO)OCO3` (stereo not given), for which the growth in the assay with NCI-H23 lung is 99.6%; in the assay on NCI-H226 lung it was 102%; in the assay with NCI-H322M lung, 98.3%; with HOP-62 NSCLC, 93.5%; in the assay with NCI-H460 lung it was 101%; with HOP-92 NSCLC, 87.6%. In addition, the growth in the assay with NCI-H522 lung is 91.2%; with A549/ATCC NSCLC it was 98.9%; in the assay with 786-0 renal it was 112%; with COLO 205 colon, 53.1%.

With `Cn1c(O)c(N=NC(=O)c2cc(-c3ccccc3)on2)c2ccccc21`, the growth in the assay on NCI-H23 lung was 88.5%; in the assay on NCI-H226 lung, 88.4%; in the assay on NCI-H322M lung, 108%; with HOP-62 NSCLC, 102%; in the assay with NCI-H460 lung, 100%; in the assay with HOP-92 NSCLC it was 105%. Moreover, the growth was 89.9% in the assay with NCI-H522 lung, 108% in the assay on A549/ATCC NSCLC, 100% with 786-0 renal and 130% with COLO 205 colon.

On to `COc1cccc(-c2nn(C(C)(C)C)cc2-c2ccnc(NCCCNS(=O)(=O)c3ccc(C)cc3)c2)c1`, for which the growth is 105% in the assay on NCI-H23 lung; 101% in the assay with NCI-H226 lung; 106% with NCI-H322M lung; 100% in the assay on HOP-62 NSCLC; 103% in the assay with NCI-H460 lung; 114% in the assay on HOP-92 NSCLC. Besides, the growth with NCI-H522 lung was 99%; with A549/ATCC NSCLC, 103%; in the assay with 786-0 renal, 103%; in the assay on COLO 205 colon, 121%.

`COc1ccc(-c2nn(-c3ccc(Cl)cc3)cc2-c2nc3ccccc3[nH]2)cc1`: the growth in the assay with NCI-H23 lung is 89.1%; in the assay on NCI-H226 lung, 91.4%; with NCI-H322M lung, 102%; with HOP-62 NSCLC, 113%; in the assay with NCI-H460 lung it was 88.1%; with HOP-92 NSCLC, 97%. Also, the growth is 67.7% in the assay on NCI-H522 lung, 95.4% in the assay with A549/ATCC NSCLC, 103% in the assay on 786-0 renal and 101% in the assay with COLO 205 colon.

In the case of `c1ccc(Cn2cc(-c3nc4ccccc4s3)c3cccnc32)cc1`, the growth was 96.6% in the assay on NCI-H23 lung; 92.4% in the assay on NCI-H226 lung; 101% in the assay with NCI-H322M lung; 96.1% in the assay on HOP-62 NSCLC; 102% in the assay with NCI-H460 lung; 98.3% in the assay with HOP-92 NSCLC. Moreover, the growth was 87.9% in the assay with NCI-H522 lung, 104% in the assay on A549/ATCC NSCLC, 104% with 786-0 renal and 118% with COLO 205 colon.

Turning to `COc1cccc(-c2nc(SCC(=O)Nc3ccc(C(=O)/C=C/c4ccc(OC)c(OC)c4)cc3)[nH]c(=O)c2C#N)c1`, the growth was 77.7% in the assay on NCI-H23 lung; 105% in the assay with NCI-H226 lung; 76.3% in the assay with NCI-H322M lung; 94.1% in the assay on HOP-62 NSCLC; 94.7% in the assay with NCI-H460 lung; 93.2% in the assay with HOP-92 NSCLC. In addition, the growth in the assay on NCI-H522 lung is 75.4%; with A549/ATCC NSCLC, 90.6%; in the assay with 786-0 renal, 99.4%; with COLO 205 colon it was 103%.
